This note sets out measurements from PubChem BioAssay AID2570 (National Center for Advancing Translational Sciences (NCATS), 2010).

Results filed as inconclusive are left out. Unmarked numbers belong to inactive results. The call rests on the fitted dose curve; in most records, active means well fitted curve in the direction sought with a large enough effect; inconclusive means small, poorly fitted or top-dose-only effect, or another doubt; inactive means no such curve, though single readings can be large or run the other way.

The experiment deals with Vasopressin V1b receptor (Homo sapiens) (UniProt P47901). Briefly: Counterscreen Concentration-Response Assay for Antagonists of the Neuropeptide S Receptor: Vasopressin Receptor Calcium Signal Transduction. The settings on record: CHO-AVPR1B, vasopressin-stimulated calcium fluorescence, FDSS. The text has this: NIH Chemical Genomics Center [NCGC] NIH Molecular Libraries Probe Production centers Network [MLPCN] MLPCN Grant: X01-DA026210-01 Assay Submitter (PI): Heilig, Markus Alexander NCGC Assay Overview: Neuropeptide S receptor (NPSR), previously known as GPR154, is a recently de-orphanized G protein coupled receptor. Its endogenous ligand is the 20 amino acids peptide Neuropeptide S (NPS). […] NPS and its receptor are found in various tissues. Specifically they are highly expressed in brain areas that have been implicated in modulation of arousal, stress and anxiety. Central administration of NPS in mice produces an unusual profile of activity by inducing wakefulness and arousal, while at the same time suppressing anxiety. Therefore, NPSR may represent a novel drug target for the treatment of sleep and anxiety disorders. To identify NPSR antagonists, we developed a cell-based assay with transfected NPS receptor. NPS can stimulate the production of cAMP as well as release intracellular calcium in Chinese hamster ovary cells stably expressing NPS receptor. This change in intracellular calcium can be detected using a calcium indicator dye on a calcium imaging plate reader system (FDSS). To validate the specific action of compounds on the NPS receptor, a counterscreen was developed that tests compounds' antagonism of AVPR1B vasopressin receptor stimulation by vasopressin. […] shares 27% identity with the NPS receptor.
Chain of Vasopressin V1b receptor (Homo sapiens) (P47901 whole entry, looked up): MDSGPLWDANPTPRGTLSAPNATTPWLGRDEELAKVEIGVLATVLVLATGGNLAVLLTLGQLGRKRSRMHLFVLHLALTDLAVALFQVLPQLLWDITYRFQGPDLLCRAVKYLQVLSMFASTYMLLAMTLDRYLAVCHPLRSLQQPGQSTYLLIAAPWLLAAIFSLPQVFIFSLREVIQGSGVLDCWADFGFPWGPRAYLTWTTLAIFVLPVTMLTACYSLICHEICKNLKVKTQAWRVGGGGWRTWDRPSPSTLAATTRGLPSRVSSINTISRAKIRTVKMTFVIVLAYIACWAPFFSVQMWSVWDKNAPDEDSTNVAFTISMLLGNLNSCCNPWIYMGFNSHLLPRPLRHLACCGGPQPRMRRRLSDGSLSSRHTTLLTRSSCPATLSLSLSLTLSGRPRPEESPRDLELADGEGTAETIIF
NCGC Assay Protocol Summary: A Chinese hamster ovary (CHO) cell line stably expressing human vasopressin receptor (AVPR1B) was maintained in F-12 Kaighn's media (Invitrogen, Carlsbad, CA, 21127) supplemented with 10 % FBS, 100 units/ml penicillin, 100 ug/ml streptomycin and 250 ug/ml geneticin at 37C, 5% CO2 in a humidified atmosphere. Before the assay, aliquots of cells were frozen and stored at -135C. The assay was performed on a FDSS-7000 kinetic plate reader in 1536-well format. The maximums of kinetic fluorescence responses were converted into text files using the instrument's software data export utility. Data for antagonist response were normalized to the controls for basal activity (DMSO only) and 100% inhibition (no signal). AC50 values were determined from concentration-response data modeled with the standard Hill equation. CHO-V1B 1536-well FDSS assay protocol: (1) Frozen CHO-V1B cells were thaw, washed once with fresh media and resuspended in F-12 Kaighn's media supplemented with 10 % FBS, 100 units/ml penicillin and 100 ug/ml streptomycin. Cells were plated at 3 ul/well (1200 cells) to black, clear-bottom, tissue-culture treated 1536-well plates, and then cultured at 37C, 5 % CO2 for 16 to 30 hours. (2) Add 3 ul of calcium dye (from High Performance PBX Calcium Assay Kit, BD Biosciences). The calcium dye was prepared according to the manufactory's instruction. (3) Incubation at 37C, 5 % CO2 for 60 min. (4) Add 23 nl/well of compound in DMSO solution. The final titration for each compound was between 0.6 nM and 46 uM. (5) Load plates to FDSS-7000. The following steps were performed on FDSS-7000. (6) Record fluorescent background (Ex 480 nm, Em 520-560 nm) for 10 s. (7) Add 2 ul of stimulation reagent (1X HBSS buffer, 0.1% BSA, 60 nM vasopressin). Record antagonist response (Ex 480 nm, Em 520-560 nm) for 180 s. Keywords: MLSMR, MLPCN, NIH Roadmap, qHTS, NCGC, NPS, Neuropeptide S Antagonists
Take `COc1ccc(C2c3c(ncn(CCN4CCOCC4)c3=N)Oc3ccc4ccccc4c32)cc1` (stereo not given): the max response was -23.1%.

For `COc1cccc(C2c3c(ncn(-c4ccccc4Br)c3=N)Oc3ccc4ccccc4c32)c1` (stereo not given), the max response is 18.9%. `COc1ccc(C2c3c(nc(Cc4ccccc4)[nH]c3=O)Oc3ccc4ccccc4c32)cc1OC` (stereo not given): the max response was 14.7%.

Take `O=C(c1ccccc1)N(C(=O)c1ccccc1)c1ncnc2c1C(c1ccccc1)c1c(ccc3ccccc13)O2` (stereo not given): the max response is 12.9%. Under `COc1ccc(C2c3c(n(CCc4ccccc4)cnc3=N)Oc3ccc4ccccc4c32)cc1OC` (stereo not given) stands -53.4%; under `N=c1c2c(ccn1Cc1ccccc1)Oc1ccc3ccccc3c1C2c1ccccc1` (stereo not given), 18.5%; under `N=c1c2c(ncn1-c1ccccc1)Oc1ccc3ccccc3c1C2c1ccc2c(c1)CCO2` (stereo not given), -13.6%. `COc1cccc(C2c3c(ncn(-c4ccc(C(C)(C)C)cc4)c3=N)Oc3ccc4ccccc4c32)c1` (stereo not given): the max response was 17.5%.

For the compound `COc1cccc(C2c3c(ncn(-c4ccc(-c5ccccc5)cc4)c3=N)Oc3ccc4ccccc4c32)c1` (stereo not given), the max response is -10.6%.

`COc1cccc(C2c3c(ncn(-c4cccc(Cl)c4)c3=N)Oc3ccc4ccccc4c32)c1` (stereo not given): the max response is -5.71%. For the compound `COc1cccc(C2c3c(ncn(-c4ccc(NC(C)=O)cc4)c3=N)Oc3ccc4ccccc4c32)c1` (stereo not given), the max response is -34.2%. With `COc1ccc(C2c3c(ncn(CCCc4ccccc4)c3=N)Oc3ccc4ccccc4c32)cc1OC` (stereo not given), the max response is 11.1%.

For the compound `O=C(NCc1ccccc1)Nc1ncnc2c1C(c1ccccc1)c1c(ccc3ccccc13)O2` (stereo not given), the max response was -5.16%. For `N=c1c2c(ccn1CCCc1ccccc1)Oc1ccc3ccccc3c1C2c1ccccc1` (stereo not given), the max response was -23.7%. Next, `N=c1c2c(ccn1-c1ccccc1)Oc1ccc3ccccc3c1C2c1ccccc1` (stereo not given): -28.3%; `COc1cccc(C2c3c(ncn(-c4cccc(OC)c4)c3=N)Oc3ccc4ccccc4c32)c1` (stereo not given): -13.6%. Turning to `COc1cccc(C2c3c(ncn(-c4ccccc4C)c3=N)Oc3ccc4ccccc4c32)c1` (stereo not given), the max response was -2.54%. Next, `Cc1c(P(=S)(c2ccccc2)c2ccccc2)c2ccccc2n1CCc1ccccc1`: -38.1%. As for `COc1ccc(C2c3c(nc(CCc4ccccc4)[nH]c3=O)Oc3ccc4ccccc4c32)cc1OC` (stereo not given), the max response was 1.09%. Under `COc1cccc(C2c3c(ncn(-c4ccc5c(c4)OCO5)c3=N)Oc3ccc4ccccc4c32)c1` (stereo not given) stands -20.7%; under `COc1ccc(C2c3ccc(OCc4ccccc4)cc3Oc3ncn(CCN4CCOCC4)c(=N)c32)cc1OC` (stereo not given), -15.2%; under `COc1cccc(C2c3c(ncn(-c4ccccc4)c3=N)Oc3ccc4ccccc4c32)c1` (stereo not given), -8.43%.

`COc1cccc(C2c3c(ncn(-c4ccc(C)cc4)c3=N)Oc3ccc4ccccc4c32)c1` (stereo not given): the max response is -0.274%. In the case of `Cc1c(P(=S)(c2ccccc2)c2ccccc2)c2ccccc2n1CCCc1ccccc1`, the max response was 8.85%.

In the case of `COc1ccc(C2c3ccccc3Oc3ncn(CCN4CCOCC4)c(=N)c32)cc1OC` (stereo not given), the max response is 20.8%.

On to `COc1cccc(C2c3c(ncn(-c4ccccn4)c3=N)Oc3ccc4ccccc4c32)c1` (stereo not given), for which the max response was 29.6%. On to `COc1ccc(C2c3c(N)nc(CCCc4ccccc4)nc3Oc3ccc4ccccc4c32)cc1OC` (stereo not given), for which the max response was -15.9%.

For `COc1cccc(C2c3c(ncn(-c4ccc(C#N)cc4)c3=N)Oc3ccc4ccccc4c32)c1` (stereo not given), the max response was -46.5%. As to `CCC(C)(CCN1CCOCC1)N(Cc1cc2ccccc2n(C)c1=O)C(=O)C1CCCCC1` (stereo not given), the max response is -9.76%. Next, `COc1cccc(C2c3c(ncn(-c4ccccc4C(C)(C)C)c3=N)Oc3ccc4ccccc4c32)c1` (stereo not given): 9.94%. Next, `Cc1c(P(=S)(c2ccccc2)c2ccccc2)c2ccccc2n1Cc1ccccc1`: 0.753%. Next, `COc1ccc(C2C3=C(N=CN(CCN4CCOCC4)C3N)Oc3ccccc32)cc1OC` (stereo not given): 19.6%; `COc1ccc(-n2cnc3c(c2=N)C(c2cccc(OC)c2)c2c(ccc4ccccc24)O3)cc1` (stereo not given): -14.1%; `COc1cccc(C2c3c(ncn(-c4ccccc4-c4ccccc4)c3=N)Oc3ccc4ccccc4c32)c1` (stereo not given): 13.8%. With `COc1cccc(C2c3c(ncn(-c4ccc(Br)cc4)c3=N)Oc3ccc4ccccc4c32)c1` (stereo not given), the max response was 0.304%.

For `COc1cccc(C2c3c(ncn(-c4cccc(C#N)c4)c3=N)Oc3ccc4ccccc4c32)c1` (stereo not given), the max response is -10.9%. Next, `COc1ccc2c(c1)Oc1ncn(CCN3CCOCC3)c(=N)c1C2c1ccc(OC)c(OC)c1` (stereo not given): -21.2%. In the case of `COc1ccc(C2c3ccc4ccccc4c3Oc3ncn(CCN4CCOCC4)c(=N)c32)cc1OC` (stereo not given), the max response is -8.9%. Under `O=C(Nc1ncnc2c1C(c1ccccc1)c1c(ccc3ccccc13)O2)c1ccccc1` (stereo not given) stands 8.3%; under `COc1cccc(C2c3c(ncn(-c4ccccc4SC)c3=N)Oc3ccc4ccccc4c32)c1` (stereo not given), 14.8%.
